The record followed here is PubChem BioAssay AID1569 (National Center for Advancing Translational Sciences (NCATS), 2009).

Inconclusive results are not listed. Calls of active or inactive are those of the source. Calls follow the shape of the dose curve; as a rule, active = well fitted inhibition curve with a large enough effect; inconclusive = small, poorly fitted or top-dose-only effect, or effect the other way, or another doubt; inactive = no such curve, though single readings can be large or run the other way.
Potency is read from the fitted curve at half-maximal effect.

The experiment can be described thus: Confirmation Concentration-Response Assay for lipid storage modulators. Also: nearly all actives have a fitted effect of over 80% in size. Conditions: Drosophila S3 cells, lipid droplet BODIPY/CellTracker ratio, 18-24 h; series mostly up to 46.1 µM. The procedure, abridged:
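Cells at 5,000/well received compound as a titration plus oleic acid (added as 400 uM solution) and were incubated 18–24 h at 24 °C. BODIPY 493/503 lipid signal and CellTracker Red cell count were read by 488-nm laser-scanning cytometry. Activity was normalised to 20 uM Triacsin C.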
Consider `CCN(CC)S(=O)(=O)c1cc(NC(=O)CNc2cccc(S(=O)(=O)N3CCOCC3)c2)ccc1C`, for which the Potency is 2.81 µM (active).

`COc1ccc(-c2nc(C)ncc2N=Nc2ccccc2)cc1`: the Potency is 25 µM (active).

Regarding `O=C(Nc1ccc(Cl)c(Cl)c1)Nc1ccc(Br)cc1F`, the Potency is 8.88 µM (active).

On to `CC(=O)N1CCN(C(=O)C2(NC(=O)Nc3ccc(C)cc3)CCCCC2)CC1`, for which the Potency entry was “inactive”.

For the molecule `CCOc1ccc(CCNC(=O)COC(=O)c2cccc(N(C)C)c2)cc1OCC`, the Potency is 0.396 µM (active).

Take `CC(C)(C)c1cc[n+](C2=C([O-])c3ccccc3C(=O)/C2=N\S(=O)(=O)c2cccs2)cc1`: the Potency was 28.1 µM (active).

On to `COc1ccc(N=NC2C(=O)N(c3ccccc3)N=C2C)cc1` (stereo unspecified), for which the Potency is 14.1 µM (active).

On to `CCCOc1ccc(Cc2c(Cl)nc(SC)nc2NC)cc1`, for which the Potency is 14.1 µM (active).

`CCOc1ccc(CCNC(=O)COC(=O)CSc2ccccc2C)cc1OCC`: the Potency entry was “inactive”.

`O=C(CCc1ccccn1)NC1CCCc2c1cnn2-c1ccc(F)cc1F` (stereo unspecified): the Potency entry is “inactive”.

For `O=C(NCC1(N2CCOCC2)CCCCC1)c1ccc(S(=O)(=O)Nc2ccccc2F)cc1`, the Potency is 3.97 µM (active).

Take `CCOc1ccc(CCNC(=O)COC(=O)c2cccc(S(=O)(=O)N3CCCCC3)c2)cc1OCC`: the Potency entry is “inactive”.

On to `CCC(C)N1C(=O)c2ccccc2C1C(=O)NC1CCCCCC1` (stereo unspecified), for which the Potency is 1.99 µM (active).

In the case of `Cc1ccc(S(=O)(=O)N(C)C)cc1NC(=O)COC(=O)c1sc2cc(Cl)ccc2c1Cl`, the Potency is 14.1 µM (active).

On to `CCC(C)(C)NC(=O)C(c1cccn1C)N(Cc1ccc(OC)cc1)C(=O)Cn1nnc2ccccc21` (stereo unspecified), for which the Potency was 2.5 µM (active).

For `O=C(CSc1nnc2c(n1)[nH]c1ccccc12)Nc1cccc(S(=O)(=O)N2CCOCC2)c1`, the Potency is 15.8 µM (active).

With `Cc1cnc(NC(=O)CSc2ncc(-c3ccccc3)n2Cc2ccco2)s1`, the Potency result was “inactive”.

In the case of `CCOc1ccc(CCNC(=O)COC(=O)COc2cc(C)cc(C)c2)cc1OCC`, the Potency result is “inactive”.

As for `Cc1ccc(-n2ncc3c2CCCC3NC(=O)c2cnccn2)cc1C` (stereo unspecified), the Potency was 0.141 µM (active).

For the molecule `COc1cccc(-n2nnnc2SCC(=O)NCCc2ccc(OC)c(OC)c2)c1`, the Potency result was “inactive”.

Regarding `COc1ccc(CCNC(=O)CSC2=NS(=O)(=O)c3ccccc3N2)cc1OC`, the Potency entry is “inactive”.
